About 83,000 compounds went through this panel and 20% of them were active in at least one assay; those are over-represented in the sample as a whole.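 Percent growth is the endpoint: 0 to 100 indicates growth inhibition (40 means 60% inhibition), 0 means no net growth, and negative values indicate cell death.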 Active and inactive are the calls of the source. How the source made its calls: active means growth percent below 10; inactive means the rest.
Key:
Experiment in all cases: NCI-60 one-dose screen, 48 h (100 = growth as untreated, 0 = no growth, -100 = all killed)
Conditions in all cases: 10 µM unless noted
NCI-H23 lung = tested on: NCI-H23 lung
NCI-H226 lung = tested on: NCI-H226 lung
NCI-H322M lung = tested on: NCI-H322M lung
HOP-62 NSCLC = tested on: HOP-62 NSCLC
NCI-H460 lung = tested on: NCI-H460 lung
HOP-92 NSCLC = tested on: HOP-92 NSCLC
A549/ATCC NSCLC = tested on: A549/ATCC NSCLC
786-0 renal = tested on: 786-0 renal
COLO 205 colon = tested on: COLO 205 colon
DU-145 prostate = tested on: DU-145 prostate
K-562 leukemia = tested on: K-562 leukemia
MALME-3M melanoma = tested on: MALME-3M melanoma
MDA-MB-231 breast = tested on: MDA-MB-231 breast
SF-268 CNS = tested on: SF-268 CNS
SF-295 CNS = tested on: SF-295 CNS
SF-539 CNS = tested on: SF-539 CNS
M14 melanoma = tested on: M14 melanoma
UACC-257 melanoma = tested on: UACC-257 melanoma
RXF 393 renal = tested on: RXF 393 renal

Measured: growth

COc1ccc(N2CCN(CC(=O)N3CCN(c4nnc(-c5ccccc5)c(-c5ccccc5)n4)CC3)CC2)cc1
inactive: NCI-H23 lung 46.8% | NCI-H226 lung 46.2% | NCI-H322M lung 78.2% | HOP-62 NSCLC 64.7% | NCI-H460 lung 42.5% | HOP-92 NSCLC 39% | A549/ATCC NSCLC 14.8% | 786-0 renal 27% | COLO 205 colon 47.9% | DU-145 prostate 70.5% | K-562 leukemia 18.7% | MALME-3M melanoma 64.6% | MDA-MB-231 breast 72.1% | SF-268 CNS 62.6% | SF-295 CNS 39.6% | SF-539 CNS 53.9% | M14 melanoma 64.4%

CCOC(=O)c1cnc2c(C)cc(C)cc2c1NCCCN(C)C
inactive: NCI-H23 lung 35.2% | NCI-H226 lung 36.1% | NCI-H322M lung 20.9% | HOP-62 NSCLC 21.4% | NCI-H460 lung 10.1% | 786-0 renal 29.2% | COLO 205 colon 17.4% | DU-145 prostate 35.4% | MALME-3M melanoma 51% | MDA-MB-231 breast 35.7% | SF-268 CNS 35.7% | SF-295 CNS 29.9% | SF-539 CNS 28.9% | M14 melanoma 34.2%
active: HOP-92 NSCLC 4.88% | A549/ATCC NSCLC 1.69% | K-562 leukemia 8.6%

C1=C(Cc2ccccc2)n2cnc3ncnc(c32)S1
inactive: NCI-H23 lung 61.3% | NCI-H226 lung 53.7% | NCI-H322M lung 73% | HOP-62 NSCLC 39.9% | NCI-H460 lung 83.8% | HOP-92 NSCLC 56.6% | A549/ATCC NSCLC 87.3% | 786-0 renal 29.3% | COLO 205 colon 82% | DU-145 prostate 27.3% | K-562 leukemia 14.4% | MALME-3M melanoma 68% | MDA-MB-231 breast 35.1% | SF-268 CNS 71.9% | SF-295 CNS 30% | SF-539 CNS 43.2% | UACC-257 melanoma 74.9% | M14 melanoma 13.2%

Cc1sc2nc3c4ccccc4c(NCCCN(C)C)nn3c(=O)c2c1C
active: COLO 205 colon -57.4% | K-562 leukemia -73.8% | MALME-3M melanoma -42.2% | MDA-MB-231 breast -23.6% | M14 melanoma -95.6%
inactive: NCI-H23 lung 60.9% | NCI-H226 lung 42.8% | NCI-H322M lung 83.1% | HOP-62 NSCLC 61.7% | NCI-H460 lung 23.6% | HOP-92 NSCLC 29% | A549/ATCC NSCLC 15% | 786-0 renal 55.7% | DU-145 prostate 41.5% | SF-268 CNS 66.7% | SF-295 CNS 65.6% | SF-539 CNS 29%

COc1cccc(C=Nc2cc(C(C)C)c(O)cc2C)c1O
inactive: NCI-H23 lung 95.2% | NCI-H226 lung 93% | NCI-H322M lung 95.3% | HOP-62 NSCLC 95% | NCI-H460 lung 107% | HOP-92 NSCLC 82.3% | A549/ATCC NSCLC 109% | 786-0 renal 106% | COLO 205 colon 98.6% | DU-145 prostate 114% | K-562 leukemia 107% | MALME-3M melanoma 106% | MDA-MB-231 breast 88.9% | RXF 393 renal 104% | SF-268 CNS 92.1% | SF-539 CNS 91.7% | UACC-257 melanoma 111%

CCOc1cc(CCNS(=O)(=O)c2ccc(C)cc2)c(C(C)=O)cc1OCC
active: HOP-92 NSCLC -5.84% [100 µM]
inactive: NCI-H23 lung 89.3% [100 µM] | NCI-H226 lung 81% [100 µM] | NCI-H322M lung 108% [100 µM] | HOP-62 NSCLC 96.6% [100 µM] | NCI-H460 lung 76.9% [100 µM] | A549/ATCC NSCLC 74.8% [100 µM] | 786-0 renal 74.9% [100 µM] | COLO 205 colon 95.9% [100 µM] | DU-145 prostate 76.1% [100 µM] | K-562 leukemia 41.3% [100 µM] | MALME-3M melanoma 98.3% [100 µM] | MDA-MB-231 breast 78.5% [100 µM] | RXF 393 renal 87% [100 µM] | SF-268 CNS 79.9% [100 µM] | SF-539 CNS 101% [100 µM] | UACC-257 melanoma 77.8% [100 µM] | M14 melanoma 79.9% [100 µM]

COc1cccc(N2CCN(CC(=O)N3CCN(c4nnc(-c5ccc(Cl)cc5)c(-c5ccc(Cl)cc5)n4)CC3)CC2)c1
active: A549/ATCC NSCLC -1.64%
inactive: NCI-H23 lung 82.9% | NCI-H226 lung 74.7% | NCI-H322M lung 71.9% | HOP-62 NSCLC 95.9% | NCI-H460 lung 70.8% | HOP-92 NSCLC 11.9% | 786-0 renal 79.4% | COLO 205 colon 78.6% | DU-145 prostate 89% | K-562 leukemia 32.6% | MALME-3M melanoma 92.2% | MDA-MB-231 breast 83.1% | SF-268 CNS 84.1% | SF-295 CNS 66.7% | SF-539 CNS 57.8% | M14 melanoma 70.5%

O=C(CN1CCN(c2ccc(Cl)cc2)CC1)N1CCN(c2nnc(-c3ccccc3)c(-c3ccccc3)n2)CC1
active: A549/ATCC NSCLC -6.5% | K-562 leukemia 4.43%
inactive: NCI-H23 lung 34.9% | NCI-H226 lung 43.7% | NCI-H322M lung 80.7% | HOP-62 NSCLC 58.1% | NCI-H460 lung 30.7% | HOP-92 NSCLC 39.1% | 786-0 renal 35.9% | COLO 205 colon 33% | DU-145 prostate 62.8% | MALME-3M melanoma 76.5% | MDA-MB-231 breast 64.5% | SF-268 CNS 58.5% | SF-295 CNS 38.4% | SF-539 CNS 50.5% | M14 melanoma 60.1%

COC(=O)[C@H](Cc1cnc[nH]1)NC(=O)[C@@H](NC(=O)Nc1cc(C(F)(F)F)cc(C(F)(F)F)c1)C(C)C
active: NCI-H23 lung -70.6% [100 µM] | NCI-H226 lung -44.1% [100 µM] | NCI-H322M lung -94.9% [100 µM] | HOP-62 NSCLC -92.5% [100 µM] | NCI-H460 lung -42.5% [100 µM] | HOP-92 NSCLC -96.7% [100 µM] | A549/ATCC NSCLC -70.8% [100 µM] | 786-0 renal -90.7% [100 µM] | COLO 205 colon -82.6% [100 µM] | DU-145 prostate -100% [100 µM] | K-562 leukemia -46% [100 µM] | MALME-3M melanoma -94.4% [100 µM] | MDA-MB-231 breast -95.9% [100 µM] | RXF 393 renal -89.3% [100 µM] | SF-268 CNS -92.7% [100 µM] | SF-539 CNS -95.7% [100 µM] | UACC-257 melanoma -87.6% [100 µM] | M14 melanoma -89% [100 µM]

— PubChem BioAssay (NCI)
